Most compounds without a hit are left out; they make up all but 2.3% or so of the library.
M1 PAM = positive allosteric modulators of human M1 muscarinic receptor | actives 0.088% (n = 360,000) | CHO-K1 hM1, Fluo-8 calcium fluorescence, ACh EC20; 0% = ACh EC20, 100% = maximal ACh | activation, % at 3 µM | P11229; in the data active means activation above about 19%, passing the limit was not always enough
Target sequence (P11229 whole entry, looked up): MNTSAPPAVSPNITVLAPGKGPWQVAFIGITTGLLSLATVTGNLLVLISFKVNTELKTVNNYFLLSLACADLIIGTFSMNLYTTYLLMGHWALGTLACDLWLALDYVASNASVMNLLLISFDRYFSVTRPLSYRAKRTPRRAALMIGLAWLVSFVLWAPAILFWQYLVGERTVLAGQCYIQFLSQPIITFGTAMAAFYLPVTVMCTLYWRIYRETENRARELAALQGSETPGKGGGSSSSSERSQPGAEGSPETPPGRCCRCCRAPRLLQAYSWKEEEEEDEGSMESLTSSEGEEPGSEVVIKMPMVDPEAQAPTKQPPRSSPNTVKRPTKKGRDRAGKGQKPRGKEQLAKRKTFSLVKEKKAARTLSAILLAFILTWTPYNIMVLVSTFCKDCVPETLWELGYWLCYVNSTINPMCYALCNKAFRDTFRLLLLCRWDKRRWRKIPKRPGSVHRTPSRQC
CHO-K1 Ca antag = nonselective inhibitor or artifact in parental CHO-K1 cells. ATP-induced calcium, Fluo-8 fluorescence. inhibition, % at 3 µM. actives 0.6% (n = 360,000). AID 602250;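 active means inhibition above a per-plate cutoff, the plate's mean sample inhibition plus 3 SD, cut at about 24% in these data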
M1 PAM parental = counter-screen for M1 PAMs: effect in parental CHO-K1 cells. ATP EC20, Fluo-8 calcium fluorescence; 0% at ATP EC20, 100% at ATP max. activation, % at 3 µM. actives 0.02% (n = 360,000). AID 602247;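 active means activation above the run cutoff, the mean activation of all test compounds plus 3 SD, cut at about 40% in these data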;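 further: peak over basal fluorescence ratio in a 140 s read after ATP addition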
M1 antag = antagonists of human M1 muscarinic receptor | P11229 | CHO-K1 hM1, Fluo-8 calcium fluorescence, ACh EC80 antagonist | inhibition, % at 3 µM | actives 1.3% (n = 360,000) | AID 588852;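 active means percent inhibition above its own plate's cutoff, namely the mean of that plate's compound wells plus 3 SD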;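 further: peak over basal fluorescence ratio during 140 s after agonist addition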
M1 ag = activates human CHRM1 receptor | P11229 | CHO-K1 hM1, Fluo-8 calcium fluorescence, agonist mode; 0% DMSO, 100% acetylcholine EC100 | activation, % at 3 µM | actives 0.33% (n = 360,000) | AID 588814;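 active means activation above the run's mean compound activation plus 3 SD, cut at about 16% in these data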;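 further: peak over basal fluorescence ratio within a 140 s kinetic read after compound addition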
CHO-K1 Ca ag = counter-screen for M1 agonists: effect in parental CHO-K1 cells; Fluo-8 calcium fluorescence; scaled to maximal ATP response, vehicle zero; activation, % at 3 µM; actives 0.48% (n = 360,000); AID 602248; in the data active means activation above about 15%;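 further: untransfected CHO-K1 host cells lacking M1 receptor as counterscreen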
Numbers stand for hits; . = inactive; / = no result shown.

SMILES	M1 PAM	CHO-K1 Ca antag	M1 PAM parental	M1 antag	M1 ag	CHO-K1 Ca ag
CCSc1nsc(NC(=O)Nc2cccc(OC)c2)n1	.	.	.	27	.	17
COc1ccc(CCn2c(N)cc(=O)[nH]c2=O)cc1OC	.	.	.	28.2	.	.
CCN(CC)CCSC(=O)C(c1ccccc1)c1ccccc1	.	.	.	101	.	.
CN(C)CC/C=C1/c2ccccc2Sc2ccc(Cl)cc21	.	.	.	99	.	.
Cc1ccc2c(c1)cc1c(=O)n(CC(=O)N3CCCC3)nc(C)n12	.	.	.	.	.	.
CN(C(=O)COC(=O)CCc1c[nH]c2ccccc12)C(c1ccccc1)c1ccccc1	.	.	.	.	.	.
Cc1ccc(S(=O)(=O)N2CCN(C(=O)COC(=O)CCCOc3ccccc3)CC2)c(C)c1	.	.	.	.	.	.
CC(C)N1C(=O)S/C(=C/c2ccc(Sc3nc4ccccc4[nH]3)o2)C1=O	.	.	.	.	.	.
CC1CCCN(Cc2ccc(OCc3ccccc3)cc2)C1 (stereo unspecified)	.	.	.	73	.	.
O=C(OCCCOC(=O)c1cc[n+]([O-])cc1)c1cc[n+]([O-])cc1	26	.	.	.	.	.
COc1ccc2c(c1)OC[C@H]1[C@H]2N2C(=O)c3cc(C)ccc3NC(=O)[C@@]2(C)[C@H]1c1ccccc1	.	.	.	.	.	.
COc1ccccc1CNC(=O)CN(c1ccc(C)cc1)S(=O)(=O)c1c(C)n[nH]c1C	.	.	.	.	.	.
O=C(CCc1ccccc1)NC(NC(=S)Nc1ccc(Cl)cc1)C(Cl)(Cl)Cl (stereo unspecified)	.	.	.	23	.	.
CCn1c(SCC(=O)Nc2ccc3c(c2)OCO3)nc2c(c1=O)SC(C)C2 (stereo unspecified)	.	.	.	.	.	.
O=C1c2ccccc2S(=O)(=O)c2cc(C(=O)N(c3ccccn3)c3ccccn3)ccc21	.	.	.	.	51.0	70.5
Cc1nc2c(OCc3ccc(C#N)cc3)cccn2c1N(C)C(=O)CCC1CCCC1	.	.	.	39.6	.	.
O=C(NCc1cccc(Cl)c1)c1cccc(S(=O)(=O)N2CCCC2)c1	.	.	.	.	.	.
COc1ccc(-n2c(SCC(N)=O)nc3nc4c(cc3c2=O)COC(C)(C)C4)cc1	.	.	.	.	.	.
COc1ccc(NC(=S)NC(NC(=O)c2cccc(Cl)c2)C(Cl)(Cl)Cl)c([N+](=O)[O-])c1 (stereo unspecified)	.	.	.	.	.	.
Cc1ccc(N(C(=O)CNC(=O)c2ccco2)C(C(=O)NCC2CCCO2)c2ccccc2)cc1 (stereo unspecified)	.	.	.	.	.	.
COc1ccc(NC(=O)c2ccc3ccccc3c2OC)cc1	.	.	.	.	.	22
CC(O)(C#CCN1CCCC1)c1ccccc1 (stereo unspecified)	.	.	.	41.0	.	.
CC(CCN1C(Nc2ccccc2)=NC[C@@H]1Cc1ccccc1)c1ccccc1 (stereo partly specified)	.	.	.	36.7	.	.
CCC(=O)NC(=S)Nc1ccc(S(=O)(=O)NC(C)=O)cc1	.	29	.	.	.	.
Cc1cccc(NC(=O)c2ccc(NC(C)c3ccccc3)c([N+](=O)[O-])c2)n1 (stereo unspecified)	.	.	.	.	.	.
SMILES	M1 PAM	CHO-K1 Ca antag	M1 PAM parental	M1 antag	M1 ag	CHO-K1 Ca ag
COc1ccc(C(=O)NCC(c2ccco2)N2CCc3ccccc32)c(OC)c1 (stereo unspecified)	.	.	48	.	.	.
CCCCN(C(=O)CSc1nnc(-c2ccc(OC)cc2)n1CC)c1c(N)n(Cc2ccccc2)c(=O)[nH]c1=O	.	28	.	.	.	.
Cc1nn(-c2ccccc2)c(C)c1C(=O)OCC(=O)N(C)C1CCS(=O)(=O)C1 (stereo unspecified)	.	.	.	.	.	.
CCOC(=O)c1c(NC(=O)CN(CC)CC)sc2c1CCN(C(=O)OCC)C2	.	.	.	.	.	.
O=C(NC1CCCC1)c1ccc2nc(-c3ccco3)c(-c3ccco3)nc2c1	.	26.1	.	.	.	.
Fc1cccc(Cc2noc(CN3CCN(C4CCc5ccccc5C4)CC3)n2)c1 (stereo unspecified)	.	.	.	72.0	.	.
CC(=O)CCC(=O)N1CCCC(N2CCN(c3cccc(Cl)c3)CC2)C1 (stereo unspecified)	.	.	.	.	.	.
O=C(COc1ccccc1)NC(=S)Nc1cccc2c(O)cccc12	.	.	.	.	19	.
CCOC(=O)C1CCCN(C(=O)c2ccc(Cl)cc2)C1 (stereo unspecified)	.	.	.	.	.	.
CSc1nc(N)n2nccc2n1	.	.	.	.	.	.
COC(=O)c1[nH]c2cc(OC)ccc2c1NC(=O)CCN1CCN(c2ccccc2)CC1	.	.	.	.	.	.
CCOc1ccc(C(C(=O)NCC2CCCO2)N(Cc2cccc(OC)c2)C(=O)c2snc(C(N)=O)c2N)cc1 (stereo unspecified)	.	.	.	.	.	.
COC(=O)c1sc(NC(=O)c2cc(-c3ccccc3)nc3ccccc23)c(C#N)c1C	.	.	.	.	.	.
CN(C)CCC=C1c2ccccc2C=Cc2ccccc21	.	.	.	98	.	.
CCOC(=O)C1CCN(S(=O)(=O)c2cn(C)c(=O)n(C)c2=O)CC1	.	.	.	32	.	.
FC(F)(F)c1cc(Cl)c2nc(-c3ccc(Cl)cc3)c(Cc3ccsc3)n2c1	/	31	.	/	/	.
COc1ccccc1CNC(=O)Cn1cc(Br)ccc1=O	.	.	.	.	.	.
NC(=O)CC(NC(=O)Cc1cccc2ccccc12)c1ccc(NC2CCN(Cc3ccccc3)CC2)c([N+](=O)[O-])c1 (stereo unspecified)	.	.	.	.	.	.
COc1cccc(CNC(=O)CN(c2ccc(C(C)C)cc2)S(=O)(=O)c2c(C)noc2C)c1	.	.	.	.	.	.
CC(C)Cc1ccc(CN2CCCC(NC(=O)CCN3CCOCC3)C2)cc1 (stereo unspecified)	.	.	.	.	.	.
O=S(=O)(NCC1CCCO1)c1cnc(Cl)c(Br)c1 (stereo unspecified)	.	.	.	.	.	.
CSS(=O)(=O)c1cccc2cccnc12	.	.	.	.	.	.
CCN1CCN(c2ccc(N3CCN(S(=O)(=O)c4cccc([N+](=O)[O-])c4)CC3)nn2)CC1	.	.	.	34	.	.
Cc1cccc([C@@H]2C[C@H]3CN(Cc4cccc(Cl)c4)C(=O)[C@]34CCCN24)n1	.	.	.	23	.	.
COc1ccc(C(=O)NCC(c2cccs2)N2CCc3ccccc32)cc1OC (stereo unspecified)	.	24	.	.	.	.
CCn1c(C)c(C(C)=O)c(N2CCN(c3ccccn3)CC2)nc1=S	.	.	.	64.4	.	.
COc1ccc2c(c1)C(=O)N1[C@H]3c4cc(C)ccc4OC[C@@H]3[C@H](c3ccccc3)[C@]1(C)C(=O)N2	.	.	.	60.1	.	.
COc1ccc(S(=O)(=O)N(C)C[C@H]2OCCCC[C@H](C)Oc3ccc(NC(=O)Nc4ccc(F)cc4)cc3C(=O)N([C@H](C)CO)C[C@H]2C)cc1	.	.	.	.	.	.
